The source of these data is ChEMBL document CHEMBL1201862, “PubChem BioAssay data set” (2004).

Out of some 53,000 sequences screened, about 4,900 (9.2%) were called active. The sample holds actives, similar sequences and a random draw of the others, so the mix is not that of the screen. Rule as the data show it: active = GI50 up to about 1.1 µM and inactive = higher. Potency and affinity values are given separately.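 Method: 48-hour compound exposure of cells in 96-well plates, five concentrations, linear interpolation of endpoints. Abbreviation: GI50, concentration required for 50% inhibition of growth.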

In this assay the test system is NCI-H522. In words: NCI tumour cell line growth inhibition, 48 h.
CISPLATIN, CHEMBL11359 returned a GI50 of 2030 nM.

“cis-Bis[[(trimethylsilyl)methyl]amino]tetrachloroplatinum(IV), CHEMBL2146191” yielded a GI50 of 8220 nM.

For the substance “[Bis(aminomethyl)tetramethylenesilane]tetrachloropaltinum(IV), CHEMBL2146189”, the GI50 was found to be 2180 nM.

In turn, “[Bis(aminomethyl)dimethylsilane]dichloroplatinum (II), CHEMBL2146201” displayed a GI50 of 4940 nM.

Turning to “[Bis(aminomethyl)pentamethylenesilane]tetrachloropaltinum(IV), CHEMBL2146204”, the GI50 came to 776 nM.

As to “[Bis(aminomethyl)diethylsilane]tetrachloroplatinum(IV), CHEMBL2146203”, the GI50 is 2650 nM.

Substance “[Bis(aminomethyl)tetramethylenesilane]dichloropaltinum(II), CHEMBL2146205” gave a GI50 of 7620 nM.

Regarding “mu-(1,7-nanodiamine-N,N')bis-(cis-aminedichloroplatimum (II)), CHEMBL2146215”, the GI50 is 7940 nM.

“[Bis(aminomethyl)pentamethylenesilane]dichloropaltinum(II), CHEMBL2146202”: the GI50 turned out to be 1520 nM.

For “[Bis(aminomethyl)dimethylsilane]tetrachloroplatinum(IV), CHEMBL2146190”, the GI50 was 1830 nM.
